Here are results for 56 compounds from PubChem BioAssay AID624351 (Southern Research Specialized Biocontainment Screening …, 2012).

Among all 2,400 compounds or so, about 1,400 (58%) were called active. So high a share suggests a set chosen from earlier hits. The list shows a part of the results. Unmarked numbers belong to inactive results.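 The calls were made as follows: active = inhibition of 30% or more at any tested dose; inconclusive = primary hits over the limit that were never retested; inactive = the rest.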

This assay is described as follows: ADP Hunter readout inhibition without MgcRacGAP – biochemical, coupled enzyme counter-screen, artefact control for MgcRacGAP inhibitor project, dose response (AID 624351).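 Also: signal is the ADP detection kit reading of free GDP without any GAP enzyme.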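 As to inhibition: 0% = median positive control wells and 100% = median negative control wells.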 The conditions noted are these: fluorescence, no MgcRacGAP; series mostly up to 80 µM. Background: Counterscreens check selectivity or assay interference.
For the compound `O=C(O)c1ccc2c(c1)C(=O)/C(=C\c1ccco1)C2=O`, the IC50 entry is “inactive”.
Same read-out and setting: the result for `CN(C)c1ccc(N=C/C=C2\N(C)c3ccccc3C2(C)C)cc1` reads 12.4 µM (active); that for `CN1/C(=N\O)c2cccc3cccc1c23`, 54 µM (active).
For the compound `Cc1cccc(CN2CCN(C(C)C(=O)NC(C)c3ccccc3)CC2)c1` (stereo unspecified), the IC50 result was “inactive”.
Take `COc1ccc(-n2nc3c(c2NC(=O)CCCCl)CSC3)cc1`: the IC50 entry is “inactive”.
With `CN1CC(=O)N(CC(=O)Nc2ccc(N(C)C)cc2)c2ccccc2C1=O`, the IC50 is 58.4 µM (active).
Take `Oc1ccc(-c2csc(Nc3cccnc3)n2)cc1`: the IC50 was 15.8 µM (active).
Still for that read-out and setting: the result for `CCCN1C(=O)S/C(=C/c2ccc(N3CCOCC3)o2)C1=O` reads “inactive”.
The same measure, in the same setting: the same measure for `CCOc1cc(-c2cc(-c3ccc(N)cc3)nc(N)c2C#N)ccc1O`: “inactive”.
Still for that read-out and setting: the same measure for `C=CCOC(=O)c1cc(-c2ccc(/C=C3\C(=O)NC(=O)C(C#N)=C3C)o2)ccc1Cl`: “inactive”; for `N#CC(C#N)=C1C=CC=CN1/C(=C\c1ccco1)C(=O)c1ccc(Br)cc1`: “inactive”.
As to `Cc1ccc(C2C=NN(c3ccccc3)C2=O)cc1` (stereo unspecified), the half-maximal inhibitory concentration (IC50) was 78.2 µM (active).
With `COc1cc(/C=N/Nc2ncc(C(F)(F)F)cc2Cl)cc(OC)c1O`, the IC50 result was “inactive”.
Still for that read-out and setting: the result for `O=C1CCCC(O)=C1C=Nc1ccc(O)cc1` reads 18.6 µM (active); that for `CC(=C/c1ccccc1)/C=N/n1c(-c2ccco2)n[nH]c1=S`, 66.7 µM (active).
On the same count and under the same terms, the result for `CCN(CC)c1ccc(/C=N/NC(=O)c2ccoc2C)cc1` reads “inactive”.
Consider `COc1cccc(C(=O)N2CCN(C3CCN(Cc4ccccc4)CC3)CC2)c1OC`, for which the IC50 entry is “inactive”.
Turning to `CCOc1cc(/C=N/NC(=O)c2cc(C3CC3)[nH]n2)ccc1O`, the IC50 was 56.1 µM (active).
Same read-out and setting: the same measure for `O=C1C=CC(=Nc2ccc3c(c2)Cc2ccccc2-3)O1`: “inactive”; for `Cc1ccc(CN2CCN(C(=O)CC(C)C)CC2)cc1`: “inactive”.
With `CC(C)CN(Cc1c(O)ccc2ccccc12)CC(C)C`, the IC50 is 53.2 µM (active).
Same read-out and setting: the same measure for `O=c1oc2cc(O)ccc2c2oc3cc(O)ccc3c12`: 54.1 µM (active); for `CCCCNc1cc(NC(C)=O)cc2cc(OC)c(OC)cc12`: 52.3 µM (active).
For `CN(CCCCCCN(C)Cc1ccccc1O)Cc1ccccc1O`, the IC50 entry was “inactive”.
On to `COc1cccc(CN2CCN(Cc3cccc(Oc4ccccc4)c3)CC2)c1OC`, for which the IC50 entry is “inactive”.
Take `COc1cc(/C=N/N(C)c2ccccc2)cc(Cl)c1O`: the IC50 is 37.7 µM (active).
For `CC(C)(C)N(NS(=O)(=O)c1ccc(F)cc1)c1ccccc1`, the IC50 entry is “inactive”.
Consider `CC1(C)Nc2cccc3cccc(c23)N1`, for which the concentration for half-maximal inhibition (IC50) is 31.9 µM (active).
With `COc1ccc(NC2CCCN(C(=O)CSc3ccccc3)C2)cc1OC` (stereo unspecified), the IC50 is 68.5 µM (active).
Consider `CCN1CCN(CC(=O)Nc2cc(C(F)(F)F)ccc2OCCOC)CC1`, for which the IC50 result is “inactive”.
As to `Oc1ccc(/C=N/Nc2ccc(C(F)(F)F)cn2)c(O)c1`, the IC50 was 34.8 µM (active).
Consider `CC(NS(=O)(=O)c1ccc(Cl)cc1)C(=O)OCC(=O)Nc1ccc(N(C)C)cc1` (stereo unspecified), for which the IC50 is 70.6 µM (active).
Regarding `C/C(=N\Nc1nc2ccccc2[nH]1)c1ccc(C)o1`, the half-inhibitory concentration (IC50) was 82.2 µM (active).
Take `CN(C)c1ccc(-n2cccc2/C=C/[N+](=O)[O-])cc1`: the IC50 result was “inactive”.
For `Cc1ccc2c(c1)C(C)CC(C)(C)N2C(=O)CN1CCN(C)CC1` (stereo unspecified), the IC50 result was “inactive”.
On the same count and under the same terms, the same measure for `O=C1C=CC(=O)N1c1ccccc1N1C(=O)C=CC1=O`: “inactive”; for `O=C(O)c1cccc(-n2sc3ccccc3c2=O)c1`: “inactive”; for `C#CCOCCOCCOCCNc1nc(N2CCN(C(=O)[C@H](CCCCN)n3cc([C@@H](N)CC(C)C)nn3)CC2)nc(N2CCN(C(=O)[C@H](CCCCN)n3cc([C@@H](N)CC(C)C)nn3)CC2)n1`: “inactive”.
Regarding `COc1cc(/C=C/C(=O)OCC(=O)NCc2ccc(F)cc2)ccc1O`, the IC50 is 40 µM (active).
The same measure, in the same setting: the result for `Cc1c(NC(=S)N/N=C/c2ccc(O)cc2)c(=O)n(-c2ccccc2)n1C` reads 68.4 µM (active); that for `CC1(C)CC(=O)C(C=Nc2ccc(O)cc2)=C(O)C1`, 17.4 µM (active).
Still for that read-out and setting: the result for `NC(=O)N/N=C/c1ccc(N2CCOCC2)s1` reads 45.8 µM (active); that for `CN(C)c1ccc(Sc2ccc3nc(N)nc(N)c3c2)cc1`, 53.7 µM (active).
As for `NNc1ccc([N+](=O)[O-])c2[nH][nH]c(=O)c12`, the inhibition was -1.61% [at 10 µM].
In the case of `COc1cc(/C=N/NC(=O)CCn2nnc3ccccc32)ccc1O`, the IC50 was 53.8 µM (active).
For `CCOc1cc(/C=C2\SC(=O)N=C2N)ccc1O`, the IC50 is 14.3 µM (active).
Take `CCN(Cc1ccccc1)C(c1ccc(C)cc1)c1nnnn1C(C)(C)CC` (stereo unspecified): the IC50 result was “inactive”.
Same read-out and setting: the result for `O=S(=O)(c1ccccc1)N1N=C(c2ccc(O)cc2)CC1c1ccco1` (stereo unspecified) reads “inactive”.
Still for that read-out and setting: the result for `Cc1nc(/N=C(\N)NC(=O)N2c3ccccc3Sc3ccccc32)nc2ccccc12` reads “inactive”; that for `CCN(CC)c1ccc(NC(=O)C2=CC=CN3CCS(=O)(=O)N=C23)cc1`, 74.2 µM (active); that for `C/C(=N\Nc1cccc2cccnc12)c1ccc[nH]1`, “inactive”.
Regarding `Brc1cccc(OCCN2CCOCC2)c1`, the IC50 entry is “inactive”.
With `COc1ccc(-c2cn[nH]c2-c2ccc(O)cc2O)cc1`, the IC50 is 47.9 µM (active).
For `Brc1csc(C=Nc2ccc3c(c2)OCCOCCOCCOCCO3)c1`, the half-maximal inhibitory concentration (IC50) is 70.1 µM (active).
With `COC(=O)c1c(NC(=O)CCNCc2ccco2)sc2c1CCC2`, the IC50 result was “inactive”.
On the same count and under the same terms, the result for `O=C(Nc1ccc(O)cc1)C1CC=CCC1` (stereo unspecified) reads 64.6 µM (active).

The term IC50 denotes the concentration needed to halve the response being measured. Broadly, the inhibition is the relative decrease from the control value, in per cent.
